# Measured values reported in PubChem BioAssay (NCATS).
# Inconclusive results are not listed. A number with no mark means an inactive call. Calls follow the shape of the dose curve; as a rule, active = well fitted curve in the direction sought with a large enough effect; inconclusive = small, poorly fitted or top-dose-only effect, or effect the other way, or another doubt; inactive = no such curve, though single readings can be large or run the other way.
# Target: Transient receptor potential cation channel subfamily V member 1 (Homo sapiens) (UniProt Q8NER1)
# Assay: HTS Assay for Compounds that Act as Enhancers of the Vanilloid Receptor 1 (AID 488979); also: 0% is about no effect
# Conditions: TRPV1-expressing cells, enhancer of channel activity, stimulated with capsaicin at EC20; series mostly up to 41.7 µM; activity change, positive = enhancement: at the top concentration
# Description: The transient receptor potential ion channel, family V, number 1, (TRPV1) is one of the most important molecular transducers of painful stimuli and a potential target for analgesic drug development. Although recent clinical trials with orthosteric antagonists have not produced a successful drug because of a hyperthermia side effect and their tendency to block thermal noxious pain, this ion channel is undeniably well placed in the pain pathway, and the idea of blocking pain signals before they enter the CNS is an excellent concept and of proven efficacy when TRPV1 agonists are used. We propose a new approach involving allosteric modulation to impose an activity-dependent constraint within the context of inflammation and tissue damage that would alter the responsiveness of the channel in a way that an orthosteric vanilloid antagonist cannot achieve. We believe that the allosteric modulator approach has not been explored for this target.
# The main goal of this proposal is to identify additional, new, potent allosteric modulators of TRPV1 that can be used to investigate TRPV1 function. Our recent report provides evidence of proof of concept, but the compounds are just at the edge of utility in terms of potency. […] The question of whether they can be used as analgesic agents is complex, but if suitable compounds are identified then testing for analgesic properties will be conducted.
# Upon TRPV1 activation in TRPV1 cells, the channel opens and extracellular cations flow through the channel into the cytosol. A calcium binding dye (Fluo-8) becomes fluorescent when bound to calcium. This dye is pre-loaded into cells and is used as a marker for calcium influx.
# The amount of accumulated calcium is precisely quantified using the FDSS kinetic reader and the calcium dye.
# For the HTS assay, freshly prepared cells are plated at a density of 2000/well in 3 ul medium in 1536-well plates and cultured overnight at 35.5C. Cells will be loaded with 1 ul of the homogeneous calcium dye (ABD Bioquest) at room temperature for 40 to 90 minutes. Plates will be loaded into the FDSS kinetic reader and a 1 sec / cycle for 10 second baseline signal will be measured. Compound library will then be added with a pintool at 23 nl and measured kinetically for 3 minutes. This portion of the read is considered the agonist portion of the screen. Following the 3 minutes of incubation, an on board pipettor will deliver 1 ul of capsaicin for a final concentration equal to the EC20. Signal will be measured kinetically for an additional 2 minutes. This portion of the read is considered the allosteric enhancer portion of the screen.
# The FDSS reader has a standard filter set capable of measuring calcium bound Fluo-8 (ex=480 and em=520 nm).
# Chain of Transient receptor potential cation channel subfamily V member 1 (Homo sapiens) (Q8NER1 whole entry, looked up): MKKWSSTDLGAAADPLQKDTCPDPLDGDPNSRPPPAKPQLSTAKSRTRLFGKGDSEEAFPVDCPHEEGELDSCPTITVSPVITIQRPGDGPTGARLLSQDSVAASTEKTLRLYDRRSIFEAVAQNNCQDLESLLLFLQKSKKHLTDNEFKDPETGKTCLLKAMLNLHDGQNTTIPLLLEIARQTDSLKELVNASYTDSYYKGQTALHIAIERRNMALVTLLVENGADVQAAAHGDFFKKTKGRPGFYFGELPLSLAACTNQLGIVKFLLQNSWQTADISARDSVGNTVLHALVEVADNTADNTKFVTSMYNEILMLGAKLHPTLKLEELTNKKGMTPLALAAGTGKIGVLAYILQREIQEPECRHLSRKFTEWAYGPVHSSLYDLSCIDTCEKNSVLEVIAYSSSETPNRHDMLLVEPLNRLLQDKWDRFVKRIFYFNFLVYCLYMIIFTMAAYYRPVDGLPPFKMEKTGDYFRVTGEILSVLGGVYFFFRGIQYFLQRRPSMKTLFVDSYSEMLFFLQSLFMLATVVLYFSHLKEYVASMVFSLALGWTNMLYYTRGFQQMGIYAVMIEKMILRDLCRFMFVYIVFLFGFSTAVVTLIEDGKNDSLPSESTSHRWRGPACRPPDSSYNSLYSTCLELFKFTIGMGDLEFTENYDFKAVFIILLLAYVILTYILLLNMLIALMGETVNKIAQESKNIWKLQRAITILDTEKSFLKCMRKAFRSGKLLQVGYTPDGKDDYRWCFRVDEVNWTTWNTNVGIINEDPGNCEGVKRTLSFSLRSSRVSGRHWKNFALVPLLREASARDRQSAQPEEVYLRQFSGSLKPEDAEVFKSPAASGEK
row,SMILES,"activity change, positive = enhancement"
1,NCCCCNCCCN,2.04%
2,OC(CN1CCN(c2cccc(Cl)c2)CC1)C(c1ccccc1)c1ccccc1 (stereo not given),-6.4%
3,O=c1cc(N2CCOCC2)oc2c(-c3ccccc3)cccc12,-5.94%
4,CNC[C@H](O)c1ccc(O)c(O)c1,-3.87%
5,COc1ccc2cc([C@H](C)C(=O)O)ccc2c1,0.245%
6,CC(=O)O[C@H]1C(=O)[C@@]2(C)C([C@H](OC(=O)c3ccccc3)[C@]3(O)C[C@H](OC(=O)[C@H](O)[C@@H](NC(=O)c4ccccc4)c4ccccc4)C(C)=C1C3(C)C)[C@]1(OC(C)=O)CO[C@@H]1C[C@@H]2O (stereo not given in full),-10.7%
7,O=C1c2ccccc2-c2n[nH]c3cccc1c23,5.44%
8,CC1(C)C(=O)N(CCN2CCC(C(=O)c3ccc(F)cc3)CC2)c2ccccc21,-8.77%
9,O=C(NCC1CCCCN1)c1cc(OCC(F)(F)F)ccc1OCC(F)(F)F (stereo not given),10.1%
10,Oc1ccc(-c2nc(-c3ccc(F)cc3)c(-c3ccncc3)[nH]2)cc1,-5.8%
11,O=C(CCc1ccc(O)cc1)c1c(O)cc(O)cc1O,6.65%
12,NC(=NCc1ccccc1)NC(=O)c1nc(Cl)c(N)nc1N,11.4%
13,NNc1nncc2ccccc12,0.933%
14,C[C@H](Cc1ccc(O)c(O)c1)[C@@H](C)Cc1ccc(O)c(O)c1,7.01%
15,O=Nc1c(-c2c(O)[nH]c3cc(Br)ccc23)[nH]c2ccccc12,-33.6%
16,Cc1cc(O)c2c(c1)C(=O)c1cc(O)cc(O)c1C2=O,1.05%
17,Cc1cccc(C#Cc2ccccc2)n1,-17.4%
18,O=C1NC(=O)C(c2ccccc2[N+](=O)[O-])=C1Nc1ccc(O)c(Cl)c1,-11%
19,Nc1nc(OCc2ccccc2)c2[nH]cnc2n1,-19.3%
20,O=c1ccc2ccc(O)c(O)c2o1,-17.9%
21,C[C@@H](N)C1CCC(C(=O)Nc2ccncc2)CC1 (stereo not given in full),4.45%
22,COc1ccccc1N1CCN(CCN(C(=O)C2CCCCC2)c2ccccn2)CC1,-23.5%
23,O=C1c2c(O)cc(O)cc2OC(c2ccc(O)c(O)c2)C1O (stereo not given),10.7%
24,O=c1c(O)c(-c2cc(O)c(O)c(O)c2)oc2cc(O)cc(O)c12,12.4%
25,Cc1c(OCC(F)(F)F)ccnc1CS(=O)c1nc2ccccc2[nH]1 (stereo not given),8.73%
26,CC1(C)NC(=O)N(c2ccc([N+](=O)[O-])c(C(F)(F)F)c2)C1=O,10.2%
27,O=C(c1ccccc1)c1ccc2n1CCC2C(=O)O (stereo not given),-1.47%
28,O=C(O)c1cccnc1Nc1cccc(C(F)(F)F)c1,-7.26%
29,Cc1nc2n(c(=O)c1CCN1CCC(c3noc4cc(F)ccc34)CC1)CCCC2,-4.11%
30,COc1cc2nc(N3CCN(C(=O)C4CCCO4)CC3)nc(N)c2cc1OC (stereo not given),-9.44%
